# Measurements from PubChem BioAssay (NCI).
# Where “and” joins values, the source holds several entries; their conditions need not be identical. Identical values can stand only once. Compounds without any hit were thinned out: in the full panel of roughly 79,000, 15% have a hit. A structure can be active in one record and inactive in another. Calls of active or inactive are those of the source. Cut-off read from the data, not from the text of the source: active = growth inhibition above about 70%; inactive = the rest.
# Test: NCI Yeast Anticancer Drug Screen. Data for the bub3 strain (AID 167)
# Settings: S. cerevisiae bub3 mutant strain, at 50.0 µM, stronger effect = higher value
# How it was run: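 Readout: yeast growth inhibition, expressed relative to vehicle-only wells. The test organism is a mutant strain from a panel with lesions in DNA repair or checkpoint genes.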
row,SMILES,growth inhibition
1,CC(C)(C)CC(C)(C)c1ccc(O)cc1,98.5% (active)
2,CC[n+]1c(/C=C/c2ccc(N(CCCl)CCCl)cc2)ccc2cc(I)ccc21,91.5% (active)
3,CCCCCCC1CCC2CCCC(C)N12 (centres undefined),89% (active)
4,C[N+](C)(C)CC1CCC(C[N+](C)(C)C)C1=O (centres undefined),27.5% (inactive)
5,CCC[CH2][Sn]1([CH2]CCC)[O]C(=O)c2cc(C)ccc2[O]1,90.6% (active)
6,COc1ccc(CC2C(=O)NC(C)C(=O)N(C)C3C(=O)N(C)C(Cc4ccc(O)c(c4)Oc4ccc(cc4)C3O)C(=O)NC(C)C(=O)NC(C)C(=O)N2C)cc1 (centres undefined),65.4% (inactive)
7,CC(=O)Nc1cccc([As+](C)(c2cccc(NC(C)=O)c2)c2cccc(NC(C)=O)c2)c1,6.05% (inactive)
8,COC1OC(COC(C)=O)C(OC(C)=O)C(OC(C)=O)[C]1(OC(C)=O)[Hg][O]C(C)=O (centres undefined),97.8% (active)
9,CCOC(=O)C(NC(=O)C(Cc1ccc(N(CCCl)CCCl)cc1)NC(C)=O)C(C)C (centres undefined),19.1% (inactive) and -22.9% (inactive)
10,CN1c2cccc[c]2[Sn]([CH3])([CH3])[c]2ccccc21,99.2% (active)
11,Cc1ccc(C(=O)OC(C(=O)O)C(OC(=O)c2ccc(C)cc2)C(=O)O)cc1 (centres undefined) (tested in a mixture with another compound),23.3% (inactive) and 93% (active)
12,CC(C)(c1ccccc1)c1ccc(O)cc1,99.5% (active)
13,CC1(C)N=C(N)N=C(N)N1CCCOc1ccc(NC(=O)c2ccc(S(=O)(=O)F)cc2)cc1,-8.15% (inactive)
14,CC1=CC2OC3CC4OC(=O)/C=C/C=C/C(=O)OCCC(C)C(O)C(=O)OCC2(CC1O)C4(C)C31CO1 (centres undefined),91.7% (active)
15,C=CCOc1cc2c(ccc1=O)-c1c(cc(OC)c(OC)c1OC)CCC2NC(C)=O (centres undefined),96.8% (active)
16,c1ccc2c(c1)[As]=c1ccccc1=[As]2 (centres undefined),90.2% (active)
17,CCC(C)(c1ccc(O)cc1)c1ccc(O)cc1,96.4% (active)
18,COc1cc(C2c3cc4c(cc3[C@@H](Nc3ccc(F)cc3)C3COC(=O)[C@H]23)OCO4)cc(OC)c1O (some centres undefined),88.6% (active)
19,CC(C)(C)OC(=O)NC(CSC(c1ccccc1)(c1ccccc1)c1cccs1)C(=O)O (centres undefined),14.2% (inactive)
20,CCOP(=S)(OCC)OC(c1ccc(Cl)cc1)c1ccc(Cl)cc1,49.6% (inactive)

row,SMILES,growth inhibition
1,COc1ccc(OC)c(C=O)c1,-35% (inactive)
2,CC(=O)Oc1cccc2c1CC(C[Se]c1ccccc1)C(=O)O2 (centres undefined),35% (inactive)
3,CCOC(=S)S,99.2% (active)
4,CC(NCCN(C)C)C1CC2CCCCN2C1 (centres undefined),0.8% (inactive)
5,Nc1ncc(CCCCc2ccc(NC(=O)Nc3ccc(S(=O)(=O)F)cc3)cc2)c(N)n1,98.8% (active)
6,CC#N.FC(F)(F)C#CC(F)(F)F.FC(F)(F)C#CC(F)(F)F.FC(F)(F)C#CC(F)(F)F.[W],99.6% (active)
7,[Cl][Hg][CH2]CC1CC=CCC1 (centres undefined),99.6% (active)
8,CC(=O)O[C@H]1CC[C@H]2[C@@H]3CCC4=CC(=O)CC[C@@H]4[C@H]3CC[C@]12C,76.2% (active)
9,c1ccc(P(CCP(c2ccccc2)c2ccccc2)CCP(c2ccccc2)c2ccccc2)cc1,92.8% (active)
10,Cc1cc(NCc2ccccc2)c2ccccc2[n+]1CCCCCCCCCC[n+]1c(C)cc(NCc2ccccc2)c2ccccc21,89.1% (active)
11,CCCCC(CC)CNP(=S)(NCC(CC)CCCC)NCC(CC)CCCC (centres undefined),13.4% (inactive)
12,Nc1c(Br)cc(Br)c2c1C(=O)c1ccccc1C2=O,7.65% (inactive)
13,O=[N+]([O-])/C=C/c1cc2c(cc1Br)OCO2,82.5% (active)
14,CC(Br)CN(CC(C)Br)c1ccc2c(c1)Cc1ccccc1-2 (centres undefined),85.5% (active)
15,c1ccc2c[n+](CCCCCCCCCC[n+]3ccc4ccccc4c3)ccc2c1,91.3% (active)
16,CCC[CH2][Sn]([N]=C=S)([N]=C=S)[N]=C=S.O=P(c1ccccc1)(c1ccccc1)c1ccccc1.O=P(c1ccccc1)(c1ccccc1)c1ccccc1,46.2% (inactive)
17,CN(CCC(N)CC(=O)NC1C=CC(n2ccc(N)nc2=O)OC1C(=O)O)C(=N)N (centres undefined),91% (active) and 92% (active)
18,O=C1C=CC(=O)N1c1cccc2ccccc12 (tested in a mixture with another compound),61% (inactive)
19,CN(C)c1ccc(N=Cc2c([O-])ccc3ccccc23)cc1.[C-]#[O+].[C-]#[O+].[Ir],82.5% (active)
